Assay [1] in a line: qHTS profiling for inhibitors of Plasmodium falciparum proliferation (AID 504749). Also: potency is read from the fitted curve at half-maximal effect.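 As to activity, negative = inhibition: 0% = DMSO vehicle and full inhibition = artemisinin control.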 As to all read-outs here: nearly all actives have a fitted effect of over 60% in size. As to conditions: P. falciparum in erythrocytes, SYBR Green DNA, 72 h; for activity, negative = inhibition: at 28.7 µM (top of the series). The gist of the method:
(§1)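 Readout was DNA-dye fluorescence from lysed cultures, ex 485/em 535 nm. Parasitized red cells had grown 72 h with compound; data scaled between 0.29 uM artemisinin and DMSO wells and corrected using vehicle-only plates.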
On the technique in general: qHTS replaces the single test concentration by a dilution series.

The next assay relates to 3D7. Described as above. As to conditions: P. falciparum in erythrocytes, SYBR Green DNA, 72 h; series mostly up to 28.7 µM. In a few lines:
as §1

The subject of the next assay is 7G8. The assay is described as above. The note with it: P. falciparum in erythrocytes, SYBR Green DNA, 72 h; series mostly up to 28.7 µM. The gist of the method: as §1
In another assay the test system is AA1029. Described as above. As to conditions: P. falciparum in erythrocytes, SYBR Green DNA, 72 h; series mostly up to 28.7 µM. The gist of the method: as §1
Another assay relates to AS120. The assay is described as above. The note with it: P. falciparum in erythrocytes, SYBR Green DNA, 72 h; series mostly up to 28.7 µM. The gist of the method: as §1
The test system of the next assay is ATS189. Described as above. The note with it: P. falciparum in erythrocytes, SYBR Green DNA, 72 h; series mostly up to 28.7 µM. The gist of the method: as §1
A further assay concerns ATS95. The assay is described as above. As to conditions: P. falciparum in erythrocytes, SYBR Green DNA, 72 h; series mostly up to 28.7 µM. In a few lines:
as §1

For another assay, the system named is C2A. Described as above. The note with it: P. falciparum in erythrocytes, SYBR Green DNA, 72 h; series mostly up to 28.7 µM. In a few lines:
as §1

For a further assay, the system named is CP185. The assay is described as above. As to conditions: P. falciparum in erythrocytes, SYBR Green DNA, 72 h; series mostly up to 28.7 µM. The gist of the method:
as §1

The subject of the next assay is CP191. The assay is described as above. The note with it: P. falciparum in erythrocytes, SYBR Green DNA, 72 h; series mostly up to 28.7 µM. In a few lines: as §1
For another assay, the system named is CP192. The description is as above. The note with it: P. falciparum in erythrocytes, SYBR Green DNA, 72 h; series mostly up to 28.7 µM. In a few lines: as §1
The test system of the next assay is CP194. Described as above. As to conditions: P. falciparum in erythrocytes, SYBR Green DNA, 72 h; series mostly up to 28.7 µM. The gist of the method:
as §1

The next assay deals with CP201. The description is as above. As to conditions: P. falciparum in erythrocytes, SYBR Green DNA, 72 h; series mostly up to 28.7 µM. In a few lines:
as §1

The subject of a further assay is CP203. The assay is described as above. As to conditions: P. falciparum in erythrocytes, SYBR Green DNA, 72 h; series mostly up to 28.7 µM. The gist of the method:
as §1

For a further assay, the system named is CP211. Described as above. As to conditions: P. falciparum in erythrocytes, SYBR Green DNA, 72 h; series mostly up to 28.7 µM. The gist of the method:
as §1

Another assay concerns CP215. The assay is described as above. As to conditions: P. falciparum in erythrocytes, SYBR Green DNA, 72 h; series mostly up to 28.7 µM. The gist of the method:
as §1

For a further assay, the system named is CP217. The assay is described as above. The note with it: P. falciparum in erythrocytes, SYBR Green DNA, 72 h; series mostly up to 28.7 µM. The gist of the method:
as §1

The subject of another assay is CP237. The description is as above. As to conditions: P. falciparum in erythrocytes, SYBR Green DNA, 72 h; series mostly up to 28.7 µM. In a few lines:
as §1

Assay [2] can be described thus: Dual reporter qHTS for antagonist of Pregnane X Receptor (hPXR) against the NCATS DSHEA and TCM libraries: Fluorescence Readout (AID 1920061). Also: 0% is about no effect. As to conditions: PXR dual reporter cells, antagonist mode; series mostly up to 40 µM. The gist of the method: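 In antagonist mode, 2 uM rifampicin was added to hPXR-Luc HepG2 cells alongside test substances, incubated 24 h at 37 C; luminescence gave reporter activity, and CellTiter-Fluor fluorescence (405/540 nm) gave viability.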

Assay [3] in a line: qHTS drug screen for cell cycle checkpoint inhibitors in PARPi-resistant BRCA-mutant ovarian cancer cell lines. (AID 1963452; calls by dose curve). As to conditions: PEO1/OlaR viability, CellTiter-Glo luminescence, 96 h, stronger effect = lower value. In a few lines:
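PEO1, PEO4 and PEO1/OlaR ovarian cancer cells, 600 per well, exposed 96 h at 37C to a dilution series. Viability read by CellTiter-Glo luminescence, normalized to DMSO and empty wells; activity summarized as Z-AUC.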

Where [4] appears, read: measured here: PEO1 parental Z-AUC.

Where “and” joins values, the source holds several entries; their conditions need not be identical. Identical values can stand only once. Records with an inconclusive call do not appear. Calls of active or inactive are those of the source. Unless noted, calls follow the shape of the dose curve; as a rule, active = well fitted curve in the direction sought with a large enough effect; inconclusive = small, poorly fitted or top-dose-only effect, or another doubt; inactive = no such curve, though single readings can be large; an effect the other way counts as inactive or inconclusive.

For `OCC(O)CN1CCN(c2ccccc2)CC1` (stereo unspecified), the results for the activity, negative = inhibition in [1] (parasite line A) and in assay [1] (parasite line B) were 5.92% (inactive) and 10.4% (inactive), respectively. The Potency entry in the assay with 3D7, in the assay with 7G8, in the assay with AA1029, with AS120, in the assay on ATS189 and in the assay on ATS95 was “inactive” in each case. In addition, the Potency entry in the assay on C2A, with CP185, with CP191, with CP192, in the assay with CP194 and in the assay on CP201 was “inactive” each time. For the same molecule, the Potency result in the assay on CP203, with CP211, with CP215, with CP217 and in the assay with CP237 was “inactive” in each case.
Consider `O=C1O[C@H]([C@@H](O)CO)C(O)=C1O`, for which the outcome in assay [2] was inactive. Besides, the activity, negative = inhibition was 10.5% (inactive) in assay [1] (parasite line A) and 5.51% (inactive) in assay [1] (parasite line B). In addition, the Potency entry in the assay on 3D7, in the assay on 7G8, with AA1029, with AS120, in the assay on ATS189 and in the assay with ATS95 was “inactive” each time. Further, the Potency entry in the assay on C2A, in the assay with CP185, in the assay on CP191, in the assay with CP192, in the assay on CP194 and with CP201 was “inactive” in each case. The Potency result with CP203, in the assay on CP211, in the assay on CP215, in the assay with CP217 and in the assay with CP237 was “inactive” in each case.
With `O=C1Nc2ccc(Cl)cc2[C@@](C#CC2CC2)(C(F)(F)F)O1`, the Z-AUC was -0.995 (inactive) and -0.662 (inactive) in assay [3]; -0.432 and 0.539 in [3] (setting [4]); -0.62 and -0.612 in [3] (measured here: PEO4 Z-AUC).
As to `CCN(CC)CCNC(=O)c1c(C)[nH]c(/C=C2\C(=O)Nc3ccc(F)cc32)c1C`, the Z-AUC in [3] was -0.535 (inactive); in assay [3] (setting [4]) it was -0.162; in assay [3] (measured here: PEO4 Z-AUC), -0.0779. The Potency in [1] (parasite line A) is 6.31 µM (active); in [1] (parasite line B), 8.91 µM (active); with 3D7 it was 8.91 µM (active); with 7G8, 3.98 µM (active); in the assay with AA1029 it was 8.91 µM (active); in the assay on AS120, 7.08 µM (active). Moreover, the Potency is 8.91 µM (active) with ATS189; 7.08 µM (active) with ATS95; 11.2 µM (active) in the assay with C2A; 7.08 µM (active) in the assay with CP185; 7.94 µM (active) with CP191; 10.7 µM (active) in the assay on CP203. Moreover, the Potency is 10.7 µM (active) in the assay on CP211, 11.2 µM (active) in the assay with CP217 and 8.91 µM (active) with CP237.
For `Nc1nc2c(ncn2CCC(CO)CO)c(=O)[nH]1`, the activity, negative = inhibition in assay [1] (parasite line A) is 3.65% (inactive); in [1] (parasite line B), -4.23% (inactive). Also, the Potency result with 3D7, in the assay with 7G8, in the assay on AA1029, in the assay on AS120, in the assay with ATS189 and with ATS95 was “inactive” in each case. For the same molecule, the Potency entry in the assay with C2A, in the assay with CP185, with CP191, in the assay on CP192, in the assay on CP194 and in the assay with CP201 was “inactive” in each case. For the same molecule, the Potency entry in the assay on CP203, in the assay with CP211, in the assay on CP215, in the assay with CP217 and with CP237 was “inactive” throughout.
For `CCN(CC)CCCC(C)Nc1c2ccc(Cl)cc2nc2ccc(OC)cc12` (stereo unspecified), the Z-AUC is -0.243 (inactive) in [3], -1.15 in assay [3] (setting [4]) and -1.09 in assay [3] (measured here: PEO4 Z-AUC).
On to `CCC(=O)c1ccc(O)cc1`, for which the activity, negative = inhibition in [1] (parasite line A) was 12.2% (inactive); in [1] (parasite line B) it was 2.42% (inactive). For the same molecule, the Potency entry in the assay with 3D7, in the assay on 7G8, with AA1029, in the assay with AS120, with ATS189 and in the assay with ATS95 was “inactive” each time. The Potency entry with C2A, in the assay on CP185, with CP191, with CP192, with CP194 and in the assay with CP201 was “inactive” in each case. The Potency result in the assay on CP203, with CP211, in the assay on CP215, with CP217 and in the assay with CP237 was “inactive” in each case.
For `CC12CCC(CC1)C(C)(C)O2`, the call in [2] was inactive. Besides, the activity, negative = inhibition in assay [1] (parasite line A) was 9.21% (inactive); in [1] (parasite line B) it was -14.4% (inactive). The Potency result with 3D7, in the assay with 7G8, in the assay with AA1029, in the assay on AS120, in the assay on ATS189 and in the assay on ATS95 was “inactive” in each case. In addition, the Potency entry with C2A, in the assay on CP185, in the assay on CP191, with CP192, with CP194 and in the assay on CP201 was “inactive” each time. Further, the Potency entry in the assay on CP203, with CP211, in the assay with CP215, in the assay on CP217 and in the assay on CP237 was “inactive” throughout.

(Values after PubChem BioAssay (NCATS).)
